From ChEMBL document CHEMBL2218924, “A broad activity screen in support of a chemogenomic map for kinase signalling research and drug discovery” (Biochem J, 2013) come the findings set out here.

One assay has as its target Serine/threonine-protein kinase mTOR (Homo sapiens) (UniProt P42345). As to conditions: at 10 µM.
In the case of `c1cc(-c2cnn3cc(-c4ccc(OCCN5CCCCC5)cc4)cnc23)ccn1`, the residual activity turned out to be 84%.
With `N/C(=N\[N+](=O)[O-])N/N=C\c1ccc(-c2cccc([N+](=O)[O-])c2)o1`, the residual activity is 88%.
Consider `O=c1[nH]c2ccccc2n1C1CCN(Cc2ccc(-c3nc4cc5[nH]cnc5cc4nc3-c3ccccc3)cc2)CC1`, for which the residual activity was 102%.
Take `O=C1Nc2ccc3ncsc3c2/C1=C/c1c[nH]cn1`: the residual activity came out at 95%.
`CCc1nc(-c2ccc(OC)cc2)[nH]c1-c1ccncc1`: the residual activity came out at 73%.
As for `COC(=O)[C@@]1(O)C[C@H]2O[C@]1(C)n1c3ccccc3c3c4c(c5c6ccccc6n2c5c31)C(=O)NC4`, the residual activity worked out at 79%.
For `COc1cc2ncnc(Nc3ccc(OCc4ccccc4)cc3)c2cc1OC`, the residual activity is 97%.
For `C[S+]([O-])c1ccc(-c2nc(-c3ccc(F)cc3)c(-c3ccncc3)[nH]2)cc1` (stereo not drawn), the residual activity was 96%.
As for `O=[N+]([O-])/C=C/c1ccc2c(c1)OCO2`, the residual activity worked out at 77%.
On to `O=C1NC(=O)c2c1c1c3ccccc3n3c1c1c2c2ccccc2n1C1CCC3O1`, for which the residual activity is 59%.
As for `CN[C@@H]1C[C@H]2O[C@@](C)([C@@H]1OC)n1c3ccccc3c3c4c(c5c6ccccc6n2c5c31)C(=O)NC4`, the residual activity stood at 90%.
`COc1ccc2c(c[n+](C)c3c4cc5c(cc4ccc23)OCO5)c1OC`: the residual activity came out at 89%.
For `COc1ccc2c(c1)/C(=C/c1cnc[nH]1)C(=O)N2`, the residual activity stood at 71%.

The target of another assay is Ribosomal protein S6 kinase beta-1 (Homo sapiens) (UniProt P23443). As to conditions: at 1 µM.
Sequence of Ribosomal protein S6 kinase beta-1 (Homo sapiens) (P23443 whole entry, looked up): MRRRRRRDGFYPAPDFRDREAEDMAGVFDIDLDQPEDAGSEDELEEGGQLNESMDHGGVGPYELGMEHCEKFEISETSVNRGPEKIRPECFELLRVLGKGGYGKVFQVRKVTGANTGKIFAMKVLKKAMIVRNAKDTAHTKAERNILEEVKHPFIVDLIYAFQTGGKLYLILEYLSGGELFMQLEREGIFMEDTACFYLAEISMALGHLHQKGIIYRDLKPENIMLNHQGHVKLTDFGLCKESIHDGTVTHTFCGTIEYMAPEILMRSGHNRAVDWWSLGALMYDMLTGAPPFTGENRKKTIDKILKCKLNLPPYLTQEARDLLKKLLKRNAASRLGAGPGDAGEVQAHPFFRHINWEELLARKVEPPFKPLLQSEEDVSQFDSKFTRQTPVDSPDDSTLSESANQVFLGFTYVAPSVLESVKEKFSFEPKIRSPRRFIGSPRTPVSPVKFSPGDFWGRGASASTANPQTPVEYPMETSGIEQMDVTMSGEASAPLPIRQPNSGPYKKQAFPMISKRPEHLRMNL
For the compound `c1cc(-c2cnn3cc(-c4ccc(OCCN5CCCCC5)cc4)cnc23)ccn1`, the residual activity stood at 86%.
In the case of `N/C(=N\[N+](=O)[O-])N/N=C\c1ccc(-c2cccc([N+](=O)[O-])c2)o1`, the residual activity is 85%.
Consider `O=c1[nH]c2ccccc2n1C1CCN(Cc2ccc(-c3nc4cc5[nH]cnc5cc4nc3-c3ccccc3)cc2)CC1`, for which the residual activity amounted to 70%.
Turning to `O=C1Nc2ccc3ncsc3c2/C1=C/c1c[nH]cn1`, the residual activity amounted to 46%.
Turning to `COc1cc(OC)c(/C=C2\C(=O)Nc3ccccc32)c(OC)c1`, the residual activity was found to be 124%.
Take `CC(C)[C@H](CO)Nc1nc(Nc2cccc(Cl)c2)c2ncn(C(C)C)c2n1`: the residual activity was 88%.
As to `COC(=O)[C@@]1(O)C[C@H]2O[C@]1(C)n1c3ccccc3c3c4c(c5c6ccccc6n2c5c31)C(=O)NC4`, the residual activity is 6%.
Same read-out and setting: as for `COc1cc2ncnc(Nc3ccc(OCc4ccccc4)cc3)c2cc1OC`, the figure is 82%; as for `C[S+]([O-])c1ccc(-c2nc(-c3ccc(F)cc3)c(-c3ccncc3)[nH]2)cc1` (stereo not drawn), 103%.
On to `CC(C)(C)c1cc(C=C(C#N)C#N)cc(Br)c1O`, for which the residual activity is 110%.
Still for that read-out and setting: then `O=[N+]([O-])/C=C/c1ccc2c(c1)OCO2`, with 137%.
As for `CCn1cnc2c(Nc3cccc(Cl)c3)nc(N[C@@H]3CCCC[C@@H]3N)nc21`, the residual activity is 66%.
Consider `O=C1NC(=O)c2c1c1c3ccccc3n3c1c1c2c2ccccc2n1C1CCC3O1`, for which the residual activity worked out at 51%.
As for `O=C1c2ccccc2-c2nc3nnnn3nc21`, the residual activity is 83%.
For the compound `COc1ccc2c(c[n+](C)c3c4cc5c(cc4ccc23)OCO5)c1OC`, the residual activity worked out at 130%.

In general, residual activity refers to the signal under treatment as a percentage of the control signal.
